Screening results from PubChem.
Most compounds without a hit are left out; they make up all but 0.43% or so of the library.
GLA spleen mod – inhibitors or activators of human alpha-galactosidase in spleen homogenate. human spleen homogenate, 4MU-alpha-Gal fluorescence, 40 min. Potency, µM (highest dose often 80 µM), inactives show at the highest dose activity change, negative = inhibition, most hits filed as inhibitors. 240,000 tested, 0.008% active. AID 2107;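 note: potency is the fitted concentration of half-maximal effect; 0% = enzyme with vehicle and -100% = no enzyme basal signal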
Target sequence (P06280 32-429 limits assumed): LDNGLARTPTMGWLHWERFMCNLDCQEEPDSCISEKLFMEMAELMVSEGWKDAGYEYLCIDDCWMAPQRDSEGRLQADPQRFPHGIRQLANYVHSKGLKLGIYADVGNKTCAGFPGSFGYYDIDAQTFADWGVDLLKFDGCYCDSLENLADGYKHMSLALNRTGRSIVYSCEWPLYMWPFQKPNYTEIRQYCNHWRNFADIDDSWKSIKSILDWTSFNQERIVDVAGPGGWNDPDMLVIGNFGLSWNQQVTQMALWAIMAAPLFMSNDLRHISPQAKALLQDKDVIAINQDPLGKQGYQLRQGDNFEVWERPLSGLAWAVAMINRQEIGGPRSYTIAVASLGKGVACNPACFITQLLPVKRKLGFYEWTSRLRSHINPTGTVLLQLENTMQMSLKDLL
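Human spleen homogenate (1 ug) was the enzyme source, with 4-methylumbelliferyl-alpha-D-galactopyranoside (1 mM final) in pH 5.0 citrate buffer with 0.01% Tween-20. Compounds were titrated; after 40 min at 37C, NaOH/glycine stop, 4-MU fluorescence read; AC50 from Hill fits.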
GAA inhib – inhibitors of human lysosomal alpha-glucosidase. AID 1466. Potency, µM (highest dose often 76.9 µM), inactives show at the top dose activity change, negative = inhibition, most hits filed as inhibitors. 200,000 tested, 0.005% active. purified human GAA, 4-MU-alpha-glucoside fluorescence. P10253;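 note: potency is the fitted concentration of half-maximal effect; plate controls were uninhibited enzyme wells for no effect and no-enzyme background for full effect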
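Endpoint fluorogenic read: 20 min room-temperature reaction of 4 nM human alpha-glucosidase with 400 uM 4-methylumbelliferyl-alpha-D-pyranoside, pH 5.0, quenched with 1M NaOH/1M glycine pH 10. AC50 from Hill modeling.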
N370S GC – N370S glucocerebrosidase modulation, Gaucher chaperone candidate | P04062 | N370S GC spleen homogenate, 4MU-glucoside fluorescence | Potency, µM (titrated, usually from 59.4 µM), for the others: at the top dose activity change, negative = inhibition, hits mostly inhibitors | 330,000 tested, 0.092% active | AID 2101;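 note: potency is the fitted concentration of half-maximal effect; 0% = full enzyme activity and -100% = no enzyme basal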
GAA spleen mod – inhibitors or activators of human alpha-glucosidase in spleen homogenate; Potency, µM (titrated, usually from 79.9 µM), for the others: at the top dose activity change, negative = inhibition, hits mostly inhibitors; 240,000 tested, 0.006% active; human spleen homogenate, 4-MU-alpha-glucoside fluorescence;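 note: potency is the fitted concentration of half-maximal effect; 0% = enzyme with vehicle and -100% = no enzyme basal signal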
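AC50 values come from Hill-equation fits of concentration-response data, normalized to no-enzyme and full-activity controls. Enzyme source: 1 ug human spleen homogenate; 1 mM fluorogenic 4-MU glucoside, pH 5.0 citrate buffer, 37 C, 40 min.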
GLA inh pH 4.5 – blocks human alpha-galactosidase A at pH 4.5; 230,000 tested, under 10 active; purified enzyme, 4-MU-alpha-Gal fluorescence, pH 4.5; activity change, negative = inhibition, % at 105 µM;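 note: 0% = full activity with enzyme and -100% = basal without enzyme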
GAA glycogen – GAA glycogen-cleavage inhibition or activation. Potency, µM (titrated, usually from 76.4 µM), inactives show at the top dose activity change, negative = inhibition, actives largely listed as inhibitors. P10253. AID 2100. 300,000 tested, 0.38% active. recombinant GAA, glycogen substrate, Amplex Red glucose oxidase fluorescence;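 note: potency is the fitted concentration of half-maximal effect; 0% = full enzyme reaction and -100% = no-enzyme basal signal; the screen sought inhibitors and activators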
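Recombinant enzyme (4 nM final) with compounds titrated up to 77 uM and bovine liver glycogen (30 ug) in citrate pH 5.0, 0.01% Tween-20, 37 C 40 min. Released glucose detected by Amplex Red/glucose oxidase (Ex 573/Em 610); AC50 from Hill fits.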
* hit, by the source's call; ? = inconclusive; nt = no result given; [ ] = another dose, or the depositor's remark. Calls come from the whole dose curve; as a rule, active = well fitted curve in the direction sought with a large enough effect; inconclusive = small, poorly fitted or top-dose-only effect, or another doubt; inactive = no such curve, though single readings can be large; an effect the other way counts as inactive or inconclusive.

SMILES	GLA spleen mod	GAA inhib	N370S GC	GAA spleen mod	GLA inh pH 4.5	GAA glycogen
CCOc1ccccc1-n1nnc(-c2nc(-c3ccccc3)no2)c1N	nt	nt	nt	nt	nt	19.4%[76.3 µM]
CC(C)c1cc(C(C)C)c(S(=O)(=O)Nc2cccc3cccnc23)c(C(C)C)c1	0.5%	nt	-2.6%	8.4%	nt	nt
COc1ccc(Nc2nc(-c3cccs3)nc3ccccc23)cc1	-1.8%	-11.1%	1.12µM*	-8.3%	-9.4	-8.8%
ICCc1ccccc1	2.2%	nt	19.3%	10.2%	nt	nt
CCCCN(CC)CCCNC(=O)Nc1sc2nc3n(c(=O)c2c1C)CCC(C)CC3 (configuration not stated)	nt	nt	nt	nt	nt	10µM*
Cc1ccccc1/C=N/Nc1nc2ccccc2[nH]1	-7.0%	-8.2%	-13.9%	-7.4%	0.3	?
COc1ccc(N=Cc2sc(O)c3ccccc23)cc1	-10.1%	-10.9%	-14.8%	-0.7%	-12.4	20µM*
O=C(/C=C/c1ccc(O)c(O)c1)O[C@@H](C(=O)O)[C@@H](OC(=O)/C=C/c1ccc(O)c(O)c1)C(=O)O	-6.9%	nt	-26.2%	-6.5%	nt	nt
Cc1ccc(N=Nc2c(N)n[nH]c2N)cc1	nt	nt	0.6%	nt	nt	?
COc1cccc(-c2nc(NCCc3c[nH]c4ccc(OC)cc34)c3ccccc3n2)c1	8.2%	nt	14.1µM*	2.3%	-1.7	nt
COc1cc(/C=N\NC(=O)c2c(C)nc3cc(C)ccn23)ccc1O	-21.8%	-4.0%	?	?	0.4	11.1µM*
COc1cc(SC)ccc1C(=O)N1CCN(c2ccccc2)CC1	4.2%	13.2%	-2.8%	-3.0%	-0.2	-12.3%
CCCCCCCCCCCCC/C=C/[C@@H](O)C(CO)NC(C)=O (some centres not stated)	-16.8%	nt	-9.6%	0.4%	7.3	nt
COc1ccc(O)c(-c2cc(-c3cccs3)[nH]n2)c1	6.2%	-10.4%	-23.6%[2.35 µM]	1.6%	-1.1	39.8µM*
Clc1ccccc1-c1nccc(NCc2ccccc2)n1	-0.1%	nt	3.55µM*	2.9%	nt	nt
O=c1c2nc(Br)n([C@@H]3O[C@@H]4CO[P@@](O)(=S)O[C@H]4[C@H]3O)c2nc2[nH]c(-c3ccccc3)cn12	5.2%	nt	-1.6%	1.3%	nt	nt
OC[C@@H]1O[C@H](O)[C@H](O)[C@@H](O)[C@@H]1O	-9.7%	nt	1.3%	-4.4%	nt	nt
CN(C)C(/C=C/Nc1ccc(O)cc1)=C(C#N)C#N	-2.7%	-11.4%	-3.9%	-2.2%	8.0	7.94µM*
CCOC(=O)N1CCN(C(=O)Nc2sc3nc4n(c(=O)c3c2C)CCC(C)CC4)CC1 (configuration not stated)	4.8%	-10.4%	4.4%	-4.1%	-9.5	31.6µM*
C(=N\Nc1nc2ccccc2[nH]1)/c1c[nH]c2ccccc12	10.8%	-2.0%	-10.4%	-0.9%	-3.4	22.2µM*
COc1ccc(C2=Nn3c(nnc3-c3cccc(OC)c3OC)SC2)c(OC)c1	8.4%	nt	0.0%	9.8%	nt	nt
CCC[C@H]1C[C@H](C(=O)NC(C(C)Cl)C2O[C@@H](SC)C(OP(=O)(O)O)[C@@H](O)[C@@H]2O)N(C)C1 (some centres not stated)	-10.3%	nt	-6.6%	0.3%	nt	nt
O=C1OCC(CO)(CO)N=C1NNc1ccc(Cl)c(Cl)c1	-10.5%	-5.3%	-4.7%	4.3%	3.2	35.5µM*
CC(=O)Oc1c(C)cc(O)c2ccccc12	3.7%	2.3%	7.7%	2.0%	-0.6	14µM*
CCOc1ccc(NC(=S)N(CCc2c(C)[nH]c3ccc(C)cc23)Cc2ccco2)cc1	6.7%	3.4%	13.2%	1.8%	10.1	35.5µM*
CCCCC(=O)N1C/C=C\C(c2ccc(OC)cc2)N(Cc2ccc(F)cc2)C(=O)C1Cc1ccccc1 (configuration not stated)	7.2%	nt	4.3%	-5.0%	nt	nt
COc1cccc(CNC(=O)Nc2cccs2)c1	5.7%	-3.9%	-13.5%	-17.1%	-6.1	?
Oc1ccccc1/C=N/Nc1cccc2cccnc12	-9.8%	-11.2%	-13.0%	-12.5%	4.9	7.94µM*
